# The supplement of paper PMC9135407
# Values joined by “and” are separate entries in the source; they are usually repeats but may differ in a detail not shown here. Identical values can stand only once. Counter-ions that a name gives are not always drawn. Screen size: about 5,800 compounds; about 620 (11%) showed activity. Many of the other results were omitted from the sample, so actives are more common in it than they were. A number with no mark means an inactive call.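 Rule for the calls: active = score above a cut-off or among the top three wells of a plate; in these data no inactive exceeds 0.85.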
# Tested on: primary human hepatic stellate cells (donor 1)
# Assay: scaled lipid accumulation score (0 = DMSO-like, 1 = nortriptyline-like); higher = stronger HSC inactivation (lipid re-accumulation), active = hit call of the paper
# Settings: 48 h
# [1] = library stock concentration: 3.33 mM
# [2] = library stock concentration: 10 mM
# [3] = library stock concentration: 1 mM
# [4] = library stock concentration: 80 uM
# [5] = library stock concentration: 400 uM
# [6] = library stock concentration: 2 mM
# [7] = library stock concentration: 4.7 mM
structure (smiles),measurement,setting,value
"O=c1[nH][nH]c2nnc(-c3c(-c4ccccc4)nn4ccccc34)cc12 [ERK Inhibitor II, Negative Control]",scaled lipid accumulation score,[1],≤ 0
C=CC[N+]1([C@H]2C[C@H]3[C@@H]4CC[C@H]5C[C@H](O)[C@@H](N6CCOCC6)C[C@]5(C)[C@H]4CC[C@]3(C)[C@H]2OC(C)=O)CCCC1 [Rocuronium Bromide],scaled lipid accumulation score,[1],≤ 0
same,scaled lipid accumulation score,[2],≤ 0
COc1ccc(C2(O)OC(=O)C(c3ccc4c(c3)OCO4)=C2Cc2cc(OC)c(OC)c(OC)c2)cc1 (stereo unspecified),scaled lipid accumulation score,[2],0.037
CCCCCCCCCCCC(=O)CC(=O)N[C@H]1CCOC1=O [N-3-oxo-tetradecanoyl-L-Homoserine lactone],scaled lipid accumulation score,[3],≤ 0
CC/C=C\C/C=C\C/C=C\CCCCCCCCCCCC(=O)O [Docosatrienoic acid (22:3 n-3)],scaled lipid accumulation score,[3],≤ -0.021
COc1cccc2c1[C@@H]1CN(CCCCn3c(=O)[nH]c4c(sc5ncc(-c6ccccc6)nc54)c3=O)C[C@@H]1CO2.Cl [Fiduxosin hydrochloride],scaled lipid accumulation score,[2],0.863 (active)
COc1ccc(/C=C/c2ccccc2F)cc1,scaled lipid accumulation score,[3],0.063
C/N=C(/NC#N)NCCSCc1csc(NC(=N)N)n1 [Tiotidine],scaled lipid accumulation score,library stock concentration: 6.4 mM,≤ -0.006
same,scaled lipid accumulation score,[2],0.044
COc1cc2nc(N3CCCN(C)CC3)nc(NC3CCN(Cc4ccccc4)CC3)c2cc1OC,scaled lipid accumulation score,[4],≤ 0
same,scaled lipid accumulation score,[5],≤ 0
same,scaled lipid accumulation score,[6],0.569
same,scaled lipid accumulation score,[1],0.42
same,scaled lipid accumulation score,[2],0.096 and 0.353 and 0.204
COc1cc2nc(N3CCCN(C)CC3)nc(NC3CCN(Cc4ccccc4)CC3)c2cc1OC.Cl.Cl.Cl.O,scaled lipid accumulation score,[3],0.804 (active)
COc1cc2c(NC3CCN(C(C)C)CC3)nc(C3CCCCC3)nc2cc1OCCCN1CCCC1,scaled lipid accumulation score,[4],≤ 0
same,scaled lipid accumulation score,[5],≤ 0
same,scaled lipid accumulation score,[6],0.354
same,scaled lipid accumulation score,[2],0.14
Nc1nccc(-c2c(-c3ccc(F)cc3)ncn2C2CCNCC2)n1,scaled lipid accumulation score,[1],≤ 0
O=S1(=O)c2cccc3cccc(c23)N1CCCN1CCN(c2ccc(F)cc2)CC1 [Fananserin],scaled lipid accumulation score,[2],0.048
CS(=O)(=O)O.N=C(N)SCCc1ccc(OCc2ccc([N+](=O)[O-])cc2)cc1 [KB-R7943 mesylate],scaled lipid accumulation score,[2],0.99 (active)
"N=C(N)SCCc1ccc(CCSC(=N)N)cc1 [1,4-PBIT (dihydrobromide)]",scaled lipid accumulation score,[3],0.049
"N=C(N)SCCc1cccc(CCSC(=N)N)c1 [1,3-PBIT (dihydrobromide)]",scaled lipid accumulation score,[3],≤ 0
C=CCNC(N)=S,scaled lipid accumulation score,[2],≤ 0
C=CCNC(N)=S [Allylthiourea],scaled lipid accumulation score,[1],≤ 0
same,scaled lipid accumulation score,[2],≤ -0.001
CCCCCCCCCCCCCCNC(=O)C1CCCCC1 [N-Cyclohexanecarbonyltetradecylamine],scaled lipid accumulation score,[3],0.008
CC(C)c1noc(N2CCC(COc3ccc(-c4ccc(S(C)(=O)=O)cc4)nc3)CC2)n1,scaled lipid accumulation score,[1],0.019
same,scaled lipid accumulation score,[2],0.16
Oc1cc(O)c(Cl)cn1 [Gimeracil],scaled lipid accumulation score,[1],0.014
same,scaled lipid accumulation score,[2],0.04
COC(=O)Nc1nc2ccc(SC(C)C)cc2[nH]1 [Methiazole],scaled lipid accumulation score,,≤ 0
CCCSc1ccc2nc(NC(=O)OC)[nH]c2c1 [Albendazole],scaled lipid accumulation score,[2],0.892 (active)
CCCSc1ccc2[nH]c(NC(=O)OC)nc2c1 [Albendazole],scaled lipid accumulation score,,0.176
same,scaled lipid accumulation score,[1],≤ 0
same,scaled lipid accumulation score,library stock concentration: 7.5 mM,0.449 and ≤ 0
same,scaled lipid accumulation score,[2],≤ -0.027 and 0.562
"O=P(O)(O)O[C@H]1[C@H](O)[C@@H](O)[C@H](OP(=O)(O)O)[C@@H](OP(=O)(O)O)[C@H]1O [D-myo-Inositol-1,3,4-triphosphate (sodium salt)]",scaled lipid accumulation score,[3],≤ 0
CNCCCC1c2ccccc2C=Cc2ccccc21.Cl [Protriptyline hydrochloride],scaled lipid accumulation score,,1.24 (active)
same,scaled lipid accumulation score,[2],0.911 (active)
CNCCCC1c2ccccc2C=Cc2ccccc21 [Protryptyline hydrochloride],scaled lipid accumulation score,library stock concentration: 6.7 mM,0.698
Nc1nc(OCC2CCCCC2)c2[nH]cnc2n1,scaled lipid accumulation score,[2],≤ -0.055
S=P(N1CC1)(N1CC1)N1CC1 [Thiotepa],scaled lipid accumulation score,[2],≤ -0.027
same,scaled lipid accumulation score,library stock concentration: 10.6 mM,≤ 0
CCCCCCCCCCCCCCCCOCC(CO)OC(C)=O (stereo unspecified) [1-Hexadecyl-2-O-acetyl-glycerol],scaled lipid accumulation score,[3],0.035
CC(C)N1Cc2cc(S(C)(=O)=O)ccc2N(CCN2CC=C(c3c[nH]c4cc(F)ccc34)CC2)S1(=O)=O,scaled lipid accumulation score,[2],0.137
C[C@@]1(C(=O)Nc2ccc(F)nc2)CCCN1c1nc(Nc2cc(C3CC3)n[nH]2)c2cccn2n1,scaled lipid accumulation score,[1],≤ 0
same,scaled lipid accumulation score,[2],0.177
CN1CCC(=C2c3ccccc3CC(=O)c3sccc32)CC1.O=C(O)/C=C/C(=O)O [Ketotifen fumarate],scaled lipid accumulation score,[2],0.913 (active)
CN1CCC(=C2c3ccccc3CC(=O)c3sccc32)CC1 [Ketotifen Fumarate],scaled lipid accumulation score,[1],≤ 0
same,scaled lipid accumulation score,[2],0.576
NC(=O)N1c2ccccc2CC(=O)c2ccccc21 [Oxcarbazepine],scaled lipid accumulation score,[1],≤ 0
same,scaled lipid accumulation score,library stock concentration: 7.9 mM,≤ 0
same,scaled lipid accumulation score,[2],≤ 0 and ≤ -0.027
CN1CCC(=C2c3ccccc3CC(=O)c3sccc32)CC1 [Ketotifen fumarate],scaled lipid accumulation score,,0.627
same,scaled lipid accumulation score,[7],0.276
same,scaled lipid accumulation score,[2],0.172 and 0.737
NC(=O)N1c2ccccc2CC(=O)c2ccccc21 [Trileptal],scaled lipid accumulation score,[2],≤ 0
CN1CCC(=C2c3ccccc3CC(=O)c3sccc32)CC1,scaled lipid accumulation score,[2],0.593
CN1CCC(=C2c3ccccc3CCc3sccc32)CC1 [Pizotyline malate],scaled lipid accumulation score,[7],0.792
CN1CCC(=C2c3ccccc3CCc3sccc32)CC1 [Pizotifen malate],scaled lipid accumulation score,,0.782
CN1CCC(=C2c3ccccc3CCc3sccc32)CC1.O=C(O)CC(O)C(=O)O [Pizotifen Malate],scaled lipid accumulation score,[2],1.32 (active)
CN1CCC(=C2c3ccccc3CCc3sccc32)CC1.O=C(O)/C=C\C(=O)O [Pizotyline],scaled lipid accumulation score,[2],1.2 (active)
CN1CCC(=C2c3ccccc3CCc3sccc32)CC1 [Pizotifen Malate],scaled lipid accumulation score,[1],0.473
C[C@@]12C[C@@]3(O)O[C@@H](O1)[C@]1(COC(=O)c4ccccc4)[C@H]3C[C@@]12O[C@@H]1O[C@H](CO)[C@@H](O)[C@H](O)[C@H]1O [Paeoniflorin],scaled lipid accumulation score,[1],≤ 0
same,scaled lipid accumulation score,[2],≤ 0
COCc1c(C(C)C)nc(C(C)C)c(/C=C/[C@@H](O)C[C@@H](O)CC(=O)O)c1-c1ccc(F)cc1 [Cerivastatin],scaled lipid accumulation score,library stock concentration: 4.4 mM,0.228
COCc1c(C(C)C)nc(C(C)C)c(/C=C/[C@@H](O)C[C@@H](O)CC(=O)O)c1-c1ccc(F)cc1,scaled lipid accumulation score,[2],0.271
CCCOc1ccc(Br)cc1-c1cc(-c2ccc(Cl)cc2)[nH]c1-c1ccncc1,scaled lipid accumulation score,[2],0.006
O=C1NC(=O)c2cc(Nc3ccccc3)c(Nc3ccccc3)cc21,scaled lipid accumulation score,[2],0.353 and 0.003
Cc1cccc(-c2nn3c(c2-c2ccnc4ccc(C(N)=O)cc24)CCC3)n1,scaled lipid accumulation score,[1],0.006
same,scaled lipid accumulation score,[2],≤ 0
O=C(O)CCC/C=C\C[C@@H]1C(=O)C[C@@H](O)[C@@H]1/C=C/[C@@H](O)CC1CCCCC1 [8-iso-16-cyclohexyl-tetranor Prostaglandin E2],scaled lipid accumulation score,[3],≤ 0
CN1CCCC(n2nc(Cc3ccc(Cl)cc3)c3ccccc3c2=O)CC1 (stereo unspecified),scaled lipid accumulation score,[2],1.21 (active)
O=C(c1cc(Cc2n[nH]c(=O)c3ccccc23)ccc1F)N1CCN(C(=O)C2CC2)CC1,scaled lipid accumulation score,[1],≤ 0
same,scaled lipid accumulation score,[2],≤ 0
CN1CCCC(n2nc(Cc3ccc(Cl)cc3)c3ccccc3c2=O)CC1 (stereo unspecified) [Azelastine HCl],scaled lipid accumulation score,[1],0.604
O=C(c1cc(Cc2n[nH]c(=O)c3ccccc23)ccc1F)N1CCN(C(=O)C2CC2)CC1 [Olaparib],scaled lipid accumulation score,[4],≤ -0.0005
same,scaled lipid accumulation score,[5],≤ -0.0045
same,scaled lipid accumulation score,[6],≤ -0.0045
same,scaled lipid accumulation score,[2],≤ -0.0045
CN1CCCC(n2nc(Cc3ccc(Cl)cc3)c3ccccc3c2=O)CC1.Cl (stereo unspecified) [Azelastine HCl],scaled lipid accumulation score,[2],1.09 (active)
COC1CCN(C(=O)c2cc(Cc3n[nH]c(=O)c4ccccc34)ccc2F)CC1,scaled lipid accumulation score,[1],≤ 0
same,scaled lipid accumulation score,[2],≤ -0.001
CN1CCCC(n2nc(Cc3ccc(Cl)cc3)c3ccccc3c2=O)CC1.Cl (stereo unspecified) [Azelastine hydrochloride],scaled lipid accumulation score,library stock concentration: 4.8 mM,0.978 (active)
same,scaled lipid accumulation score,[2],0.992 (active)
NC(C(=O)O)c1ccc(C(=O)O)c(C(=O)O)c1 (racemic),scaled lipid accumulation score,[2],≤ -0.006
C[C@@H]1CN(c2c(F)c(F)c3c(=O)c(C(=O)O)cn(C4CC4)c3c2F)C[C@H](C)N1,scaled lipid accumulation score,[2],≤ 0
N=C(NO)NCC[C@H](N)C(=O)O,scaled lipid accumulation score,[3],≤ 0
CC(=O)Oc1cccc(O)c1 [Resorcinol monoacetate],scaled lipid accumulation score,[2],0.063
same,scaled lipid accumulation score,library stock concentration: 13.1 mM,≤ 0
CCCCCCCC/C=C\C/C=C\C/C=C\CCCC(=O)NCCO [Mead ethanolamide],scaled lipid accumulation score,[3],0.017
"CCCCCCCC/C=C\C/C=C\C/C=C\CCCC(=O)NCCO [5(Z),8(Z),11(Z)-Eicosatrienoic Acid Ethanolamide]",scaled lipid accumulation score,[3],0.015
CCCCCCCCCCCCCCCC(=O)O[C@H](CC(=O)O)C[N+](C)(C)C,scaled lipid accumulation score,[2],0.027
